Sampled rows, rich in hits. Any-hit rate of the full collection: about 2.1%.
Giardia kill – Giardia lamblia killing; 0.15% of 340,000 active; Giardia lamblia trophozoite viability; activity change, % at 7.66 µM, hits read low; AID 540267; in the data active = activity change below about -80%; inconclusive = between about -30% and that limit;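 note: parasites exposed to compound for two days anaerobically before the ATP read; % is set by controls: 0 for no effect and ±100 for the full control effect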
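Each well holds 100 Giardia trophozoites and compound. After two days (48 hrs) at 37 deg C in anaerobic conditions, ATP is quantified by luminescence.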
uPA generation – cell surface uPA generation inhibition | cell surface uPA generation assay, qHTS | Potency, µM (titrated, usually from 38.3 µM), inactives show at the top dose activity change, negative = inhibition, most hits filed as inhibitors | 0.31% of 330,000 active; active = well fitted inhibition curve with a large enough effect; inconclusive = small, poorly fitted or top-dose-only effect; inactive = no such curve, though single readings can be large or run the other way; tested in mouse RAW 264.7 cells; note: potency is the fitted concentration of half-maximal effect; % is set by controls: 0 for no effect and ±100 for the full control effect; nearly all actives have a fitted effect of over 55% in size
B2AR arrestin – beta2AR (human) beta-arrestin recruitment activity | P07550 | beta-arrestin recruitment to beta2AR, cell-based reporter | Potency, µM (series often up to 46.1 µM), without a hit: at the highest dose activation, actives largely listed as activators | 0.02% of 330,000 active | AID 492947;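 note: potency is the fitted concentration of half-maximal effect; 0% = DMSO controls and full agonism = EC100 isoproterenol or metaproterenol; nearly all actives have a fitted effect of over 65% in size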
p53 reactivator – mutant p53 re-activation in reporter cells | H1299 p53-A138V BP100-luciferase reporter, luminescence, 24 h | Potency, µM (titrated, usually from 92.2 µM), inactives show at the highest dose activity change, positive = activation, usual class: activators | 0.063% of 320,000 active; note: potency is the fitted concentration of half-maximal effect; % of control where 0% means no effect; nearly all actives have a fitted effect of over 45% in size
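H1299 (p53-null), stable ts p53-A138V + BP100-Luc; 1000 cells/well, Opti-MEM/10% FBS; cpd 4 pt, 1:5; 24 h, 37 deg C, 5% CO2; detection reagent 10 min RT; luminescence.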
Mito fusion act – mitochondrial division inhibition or fusion activation | S. cerevisiae fusion-defective mutant growth rescue, CellTiterGlo 48 h | Potency, µM (top dose mostly 46.1 µM), for inactives: at the highest dose growth rescue (activation), hits mostly activators | 0.23% of 320,000 active; note: potency is the fitted concentration of half-maximal effect; % of control where 0% means no effect; nearly all actives have a fitted effect of over 45% in size
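Luminescent cell viability in 1536-well qHTS format served as the measure of rescued growth in ts fusion-mutant S. cerevisiae cultured on non-fermentable YPEG for 48 hours at 37C.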
ClpP mod – qHTS Assay for Activators of ClpP; ATP-dependent Clp protease proteolytic subunit (Bacillus subtilis (strain 168)), P80244; purified B. subtilis ClpP, FRET peptide cleavage, 20 min; Potency, µM (doses to about 57.5 µM), inactives show top-dose activity change, negative = active; 1.9% of 340,000 active; active = well fitted falling curve with a large enough effect; inconclusive = small, poorly fitted or top-dose-only effect; inactive = no such curve, though single readings can be large or run the other way; note: potency is the fitted concentration of half-maximal effect; the source files actives as falling curves though it sought activators and does not explain the sign; nearly all actives have a fitted effect of over 65% in size
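Buffer: 100 mM Tris/HCl pH8, 100 mM KCl, 0.05% low protease BSA, 2.5% glycerol, 0.01% Tween-20. ClpP 10 microg/mL final; 20 min RT; delta FRET normalized to ADEP and DMSO controls.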
* = called active by the depositor; ! = not confirmed by another sample. Unless noted, calls come from the whole dose curve; as a rule, active = well fitted curve in the direction sought with a large enough effect; inconclusive = small, poorly fitted or top-dose-only effect, or another doubt; inactive = no such curve, though single readings can be large; an effect the other way counts as inactive or inconclusive.

Results for CC1CCc2c(sc(NC(=O)c3cccs3)c2C(=O)O)C1 (configuration not stated) ?
Giardia kill: 4; uPA generation: 4µM*; B2AR arrestin: 4%; p53 reactivator: inconclusive; Mito fusion act: -42%; ClpP mod: -5%

What do the screens show for `Cc1cc(C(=O)N/N=C/c2ccc([N+](=O)[O-])s2)c2ccccc2n1`?
Giardia kill: -95*; uPA generation: -13%; B2AR arrestin: 0%; p53 reactivator: inconclusive; Mito fusion act: -6%; ClpP mod: -2%

What do the screens show for `CCc1cc(/C=C/c2ccnc3ccccc23)ccc1N(C)C`?
ClpP mod: -1%

Results for CN1CCN(c2nc(-c3ccco3)cc(C(F)(F)F)n2)CC1 ?
Giardia kill: 36; B2AR arrestin: 3%; p53 reactivator: 2%; Mito fusion act: -7%; ClpP mod: -30%

Results for Cc1ccc2cc(C#N)c(NCCNC(=S)NCCCN(C)C)nc2c1C ?
Giardia kill: -10; uPA generation: 10µM*; B2AR arrestin: 0%; p53 reactivator: 1%; Mito fusion act: -1%; ClpP mod: inconclusive

Results for COc1cc(OC)c2c(-c3ccccc3)cc(=O)oc2c1C(CCN1CCCCC1)c1ccc(N(C)C)cc1 (configuration not stated) ?
Giardia kill: inconclusive; uPA generation: 10µM*; B2AR arrestin: 0%; p53 reactivator: -1%; Mito fusion act: -14%; ClpP mod: 0%

How did CCOC(=O)c1cc2c(n(-c3ccccc3)c1=O)CC(C)(C)CC2=O do in these assays?
Giardia kill: 5; B2AR arrestin: 0%; p53 reactivator: 3%; Mito fusion act: 0%; ClpP mod: 13µM*

How did Cc1ccccc1-n1nc(CO)c(C(=O)NCc2cccnc2)n1 do in these assays?
ClpP mod: -5%

What do the screens show for `C/C=C(/C(=C/C)c1ccc(O)cc1)c1ccc(O)cc1`?
Giardia kill: 12; uPA generation: 30%; B2AR arrestin: 1.5µM*; p53 reactivator: -3%; Mito fusion act: 27%; ClpP mod: 2%

What do the screens show for `COc1ccccc1-c1nnc(Nc2nc3c(OC)cccc3s2)o1`?
Giardia kill: -13; uPA generation: -18%; B2AR arrestin: 0%; p53 reactivator: inconclusive; Mito fusion act: -1%; ClpP mod: 35µM*

How did O=C1C=CC(=O)N1Cc1ccccc1 do in these assays?
Giardia kill: 16; uPA generation: 7.9µM*; B2AR arrestin: 0%; Mito fusion act: -4%; ClpP mod: -5%

Results for CC(Sc1nc(=O)cc(N)n1CCc1ccccc1)C(=O)Nc1ccccc1C#N (configuration not stated) ?
ClpP mod: -1%

How did Cc1ccccc1N(C)S(=O)(=O)c1ccc2[nH]cc(C(=O)NCC3CCCO3)c(=O)c2c1 (configuration not stated) do in these assays?
Giardia kill: 1; uPA generation: 17%; B2AR arrestin: 0%; p53 reactivator: -12%; Mito fusion act: -15%; ClpP mod: 32µM*

Results for O=C(COc1ccc(Cl)cc1)Nc1ncc([N+](=O)[O-])s1 ?
Giardia kill: -86*; uPA generation: -13%; B2AR arrestin: -1%; p53 reactivator: -3%; Mito fusion act: 9%

How did COc1cc(NC(=O)CN2CCN(S(=O)(=O)c3ccc(C(C)C)cc3)CC2)cc(OC)c1 do in these assays?
Giardia kill: -12; uPA generation: 3%; B2AR arrestin: 0%; p53 reactivator: 3%; Mito fusion act: 20%; ClpP mod: -2%

How did COc1ccc(-c2cc(C(F)(F)F)n3nc(C(=O)NCc4ccco4)cc3n2)cc1 do in these assays?
Giardia kill: 7; uPA generation: -7%; B2AR arrestin: 1%; p53 reactivator: 2%; Mito fusion act: 1%; ClpP mod: 16µM*

What do the screens show for `COc1ccc(-c2nc3c4ccccc4[nH]c(=O)n3n2)cc1`?
Giardia kill: 3; Mito fusion act: 9%; ClpP mod: 32µM*

Results for O=C(NCc1ccccc1Cl)c1ccc(S(=O)(=O)Nc2cccc(C(F)(F)F)c2)cc1 ?
Giardia kill: -6; uPA generation: 0%; B2AR arrestin: -1%; p53 reactivator: 3%; Mito fusion act: -4%; ClpP mod: 20µM*

What do the screens show for `N#Cc1c2n(c3c(-c4ccccc4)ncnc13)CCC2`?
Giardia kill: -10; uPA generation: 2%; B2AR arrestin: 0%; p53 reactivator: -14%; Mito fusion act: -2%; ClpP mod: 32µM*

What do the screens show for `C[n+]1ccnc2cc(Cl)ccc21`?
ClpP mod: -7%

How did O=S(=O)(Nc1nc(SCc2ccc(Cl)cc2)n[nH]1)c1ccc(F)cc1 do in these assays?
Giardia kill: -12; uPA generation: -2%; B2AR arrestin: 0%; p53 reactivator: 10%; Mito fusion act: 29%; ClpP mod: 18µM*

How did CC1CC(C)CN(C(=O)c2cccc(S(=O)(=O)Nc3cc(C(F)(F)F)ccc3Cl)c2)C1 (configuration not stated) do in these assays?
Giardia kill: 7; uPA generation: 1%; B2AR arrestin: -2%; p53 reactivator: -1%; Mito fusion act: 16µM*

What do the screens show for `Cc1cccc(CC(=O)Nc2cccc(-c3nc4cccnc4s3)c2)c1`?
ClpP mod: 20µM*

What do the screens show for `Cc1cc(NC(=O)CSc2nc(-c3cccs3)nc3ccccc23)no1`?
Giardia kill: -21; uPA generation: 1.8µM*; B2AR arrestin: 0%; p53 reactivator: -5%; Mito fusion act: 6%; ClpP mod: -23%

What do the screens show for `CCCCc1cc(=O)oc2cc(C)cc(OCC(=O)O)c12`?
Giardia kill: -3; B2AR arrestin: -4%; p53 reactivator: 1%; Mito fusion act: 3%; ClpP mod: 8.9µM*

How did O=C(Nc1ccc(F)cc1)N(Cc1cccs1)Cc1cc2cc3c(cc2[nH]c1=O)OCO3 do in these assays?
Giardia kill: 35; uPA generation: -9%; B2AR arrestin: 2%; p53 reactivator: -4%; Mito fusion act: -1%; ClpP mod: 32µM*

How did Cc1cn(C(=O)c2ccccc2)c(=S)n1-c1ccc(Br)cc1 do in these assays?
Giardia kill: -4; B2AR arrestin: 0%; p53 reactivator: 18%; Mito fusion act: 16µM*; ClpP mod: inconclusive

Bioassay records from PubChem.
